Activity calls are given as the source filed them. Unless noted, the rule behind the calls is not given here.
Key:
[1] = compound effects on lung adenocarcinoma cell viability – A549, calcein-AM fluorescence, 48 h, basal, profiling panel (AID 1162); details: higher = more signal; note: test concentration not given here
[2] = compound effects on differentiated 3T3-L1 adipocyte viability – cell-based, 3T3-L1 adipocytes, calcein-AM fluorescence, 48 h, basal, profiling panel (AID 1163); details: 3T3-L1 adipocytes viability, higher = more signal; note: test concentration not given here
[3] = compound effects on hepatocellular carcinoma cell viability – HepG2, calcein-AM fluorescence, 48 h, basal, profiling panel (AID 1164); details: higher = more signal; note: test concentration not given here
[4] = compound effects on multiple myeloma cell viability – MM1S, calcein-AM fluorescence, 48 h, basal, profiling panel (AID 1165); details: higher = more signal;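 note: viability of MM1S multiple myeloma cells under basal unstimulated conditions; test concentration not given here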
[5] = calcein-AM signal in unstimulated myeloma cells – cell-based, calcein-AM fluorescence, 48 h, PK04 Diversity Set, profiling panel (AID 1166); details: RPMI8226 myeloma viability, higher = more signal;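 note: cells grown under basal conditions without added stimulus; test concentration not given here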
[6] = JC-1 mitochondrial signal, unstimulated HepG2 cells – cell-based, JC-1 fluorescence, 24 h, 100 nL compound, profiling panel (AID 1167); details: HepG2 mitochondrial potential, higher = more signal; note: test concentration not given here
[7] = JC-1 mitochondrial signal, unstimulated adipocytes – cell-based, JC-1 fluorescence, 3T3-L1 adipocytes, 24 h, 100 nL compound, profiling panel (AID 1168); details: JC-1 mitochondrial fluorescence, higher = more signal, called active from +8 up or from −8 down; note: test concentration not given here
[8] = JC-1 mitochondrial signal, unstimulated myeloma cells – cell-based, JC-1 fluorescence, RPMI8226, 24 h, 100 nL compound, profiling panel (AID 1169); details: JC-1 mitochondrial potential fluorescence, higher = more signal; note: test concentration not given here
[9] = JC-1 mitochondrial signal, unstimulated MM1S myeloma – cell-based, JC-1 fluorescence, 24 h, 100 nL compound, profiling panel (AID 1170); details: MM1S mitochondrial potential, higher = more signal; note: test concentration not given here
[10] = resazurin metabolic signal in A549 cells – cell-based, resazurin fluorescence, 24 h, PK04 Diversity Set, profiling panel (AID 1171); details: A549 viability, higher = more signal, called active from +8 up or from −8 down; note: test concentration not given here
[11] = resazurin metabolic signal in HepG2 cells – cell-based, resazurin fluorescence, 24 h, PK04 Diversity Set, profiling panel (AID 1172); details: HepG2 viability, higher = more signal; note: test concentration not given here
[12] = budding yeast growth changes without added modifier – OD600, strain BY4716, 24 h, basal condition, primary screen (AID 1173); details: S. cerevisiae BY4716 growth, OD600, 24 h; higher = more signal, called active from +8 up or from −8 down
[13] = viability profiling in MM1S myeloma cells – cell-based, resazurin fluorescence, basal, 24 h, PK04 Diversity Set, profiling panel (AID 1174); details: higher = more signal, called active from +8 up or from −8 down; note: test concentration not given here
[14] = target: Dihydroorotate dehydrogenase (quinone), mitochondrial (Plasmodium falciparum (isolate 3D7)) (UniProt Q08210); assay: inhibition of P. falciparum DHODH – biochemical, C-terminal His tag, absorbance 600 nm, primary screen (AID 1175); details: PfDHODH enzyme, DCIP absorbance 600 nm; higher = more signal, called active from +8 up or from −8 down;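 note: recombinant parasite enzyme with a five histidine tag at its C terminus; test concentration not given here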
[15] = inhibition of PAO1 biofilm formation – strain PAO1, LB-PBS medium, absorbance 600 nm, primary screen (AID 1176); note: test concentration not given here; details: P. aeruginosa PAO1 growth/biofilm, A600, 12 h; higher = more signal
[16] = growth modulation of vineyard yeast isolate – strain RM11-1a, OD600, basal, 24 h, primary screen (AID 1177);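 note: cultures grown under basal conditions with no added stressor; test concentration not given here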; details: S. cerevisiae RM11-1a growth, OD600, 24 h; higher = more signal, called active from +8 up or from −8 down
[17] = growth of efflux-deficient E. coli DRC39 – strain DRC39, OD650, 24 h, E. coli filamentation inducers, primary screen (AID 1178);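 note: growth measured as culture turbidity by optical density at 650 nm; test concentration not given here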; details: E. coli DRC39 acrAB, higher = more signal, called active from +8 up or from −8 down
[18] = growth of efflux-deficient E. coli DRC39 – strain DRC39, OD650, 48 h, E. coli filamentation inducers, primary screen (AID 1179);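 note: screen aims at cell division blockers that make cells filament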; details: E. coli DRC39 delta-acrAB growth, higher = more signal, called active from +8 up or from −8 down
[19] = viability profiling in RPMI8226 myeloma cells – cell-based, resazurin fluorescence, basal, 24 h, PK04 Diversity Set, profiling panel (AID 1180); details: higher = more signal;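 note: RPMI8826 multiple myeloma cell line at 5000 cells per well; test concentration not given here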
[20] = target: E3 ubiquitin-protein ligase XIAP (Homo sapiens) (UniProt P98170); assay: small molecules binding XIAP protein – biophysical, small-molecule microarray, fluorescence 635 nm, primary screen (AID 1181); details: higher = more signal;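 note: score merges 667 nm emission and signal to noise over triplicate slides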
Sequence of E3 ubiquitin-protein ligase XIAP (Homo sapiens) (P98170 whole entry, looked up): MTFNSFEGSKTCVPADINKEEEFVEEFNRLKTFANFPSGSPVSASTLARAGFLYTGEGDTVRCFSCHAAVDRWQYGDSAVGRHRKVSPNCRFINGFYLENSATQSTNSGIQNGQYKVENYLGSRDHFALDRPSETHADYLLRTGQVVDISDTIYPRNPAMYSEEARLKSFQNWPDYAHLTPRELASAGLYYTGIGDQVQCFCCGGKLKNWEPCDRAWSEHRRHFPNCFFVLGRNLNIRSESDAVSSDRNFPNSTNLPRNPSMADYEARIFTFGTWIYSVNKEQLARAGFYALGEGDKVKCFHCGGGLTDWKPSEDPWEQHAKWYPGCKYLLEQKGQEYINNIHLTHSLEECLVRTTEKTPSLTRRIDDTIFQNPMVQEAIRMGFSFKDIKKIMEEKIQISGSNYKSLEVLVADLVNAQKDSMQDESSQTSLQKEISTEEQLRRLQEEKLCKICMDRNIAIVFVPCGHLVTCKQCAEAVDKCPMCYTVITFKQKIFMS

Sequence of Dihydroorotate dehydrogenase (quinone), mitochondrial (Plasmodium falciparum (isolate 3D7)) (Q08210 whole entry, looked up): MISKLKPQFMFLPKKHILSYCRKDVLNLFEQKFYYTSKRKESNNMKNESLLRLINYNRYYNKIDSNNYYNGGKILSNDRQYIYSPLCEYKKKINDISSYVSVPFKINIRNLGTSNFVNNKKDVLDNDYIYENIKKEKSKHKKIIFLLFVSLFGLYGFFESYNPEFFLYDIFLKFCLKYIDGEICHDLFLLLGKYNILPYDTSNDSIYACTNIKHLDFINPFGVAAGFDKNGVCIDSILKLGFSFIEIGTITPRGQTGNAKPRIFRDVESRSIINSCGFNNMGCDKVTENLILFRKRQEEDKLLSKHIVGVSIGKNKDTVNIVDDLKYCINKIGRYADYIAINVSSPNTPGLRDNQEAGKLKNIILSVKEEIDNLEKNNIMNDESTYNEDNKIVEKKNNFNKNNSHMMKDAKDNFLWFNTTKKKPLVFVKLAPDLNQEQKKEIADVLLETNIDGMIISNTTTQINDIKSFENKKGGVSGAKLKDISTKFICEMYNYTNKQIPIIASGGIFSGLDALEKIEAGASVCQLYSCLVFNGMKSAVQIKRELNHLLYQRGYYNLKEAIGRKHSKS

| SMILES | z-score [1] | z-score [2] | z-score [3] | z-score [4] | z-score [5] | z-score [6] | z-score [7] | z-score [8] | z-score [9] | z-score [10] | z-score [11] | z-score [12] | z-score [13] | composite z-score [14] | z-score [15] | z-score [16] | z-score [17] | z-score [18] | z-score [19] | composite z-score [20] |
| --- | --- | --- | --- | --- | --- | --- | --- | --- | --- | --- | --- | --- | --- | --- | --- | --- | --- | --- | --- | --- |
| CCOc1cc(C(O)C2C=CC3C(=O)N(c4ccccc4)C(=O)C3N2Nc2ccc(C#N)cc2)ccc1O (stereo not given) | -0.403 | -0.958 | 0.264 | -1.49 | -1.01 | -2.67 | -1.55 (inactive) | 0.674 | -0.443 | -0.883 (inactive) | -1.79 | -0.0687 (inactive) | -1.71 (inactive) | 0.45 (inactive) | 0.888 (inactive) | 0.093 (inactive) | -0.523 (inactive) | -0.245 (inactive) | -1.4 | -0.0438 |
| CC1=C([C@H](O)CCc2ccccc2)[C@H](CO)[C@@H]2C(=O)N(C)C(=O)[C@@H]2C1 | 1.18 | -0.371 | -0.473 | 0.236 | -0.245 | -0.622 | 0.459 (inactive) | -0.0985 | -0.279 | -0.39 (inactive) | -0.0457 | -2.32 (inactive) | -0.382 (inactive) | -1.2 (inactive) | 0.176 (inactive) | 0.291 (inactive) | 0.15 (inactive) | 0.181 (inactive) | 0.149 | -0.152 |
| Cc1ccc(S[C@]2(C(=O)NCCCN(C)C)CC(=O)N(C3CCCCC3)[C@@H]2c2ccc(CO)cc2)cc1 | 0.242 | -0.148 | -0.0685 | -1.96 | -0.0053 | 1.53 | -0.112 (inactive) | -0.151 | -0.528 | 1.06 (inactive) | -0.0347 | 0.0406 (inactive) | 0.118 (inactive) | 0.193 (inactive) | 0.236 (inactive) | 1.21 (inactive) | 0.425 (inactive) | 0.509 (inactive) | -0.0763 | -0.0374 |
| [N-]=[N+]=NCc1ccccc1[C@H]1OC(c2ccc(OCCCO)cc2)=N[C@@]1(CCS(=O)(=O)c1ccccc1)C(=O)NCC(O)CO (stereo not given in full) | -0.257 | 0.538 | 0.0325 | -0.381 | 0.429 | -1.57 | 0.466 (inactive) | -0.221 | -1.78 | -0.317 (inactive) | 0.044 | 0.323 (inactive) | -0.315 (inactive) | 1.09 (inactive) | 1.76 (inactive) | 1.64 (inactive) | 0.852 (inactive) | -0.679 (inactive) | 0.0345 | -0.0553 |
| CCC(CC)C(O)C1C=CC2C(=O)N(c3ccccc3)C(=O)C2N1Nc1ccc(C(C)C)cc1 (stereo not given) | -0.0442 | 0.667 | 0.0413 | -0.393 | -0.842 | -1.68 | 0.261 (inactive) | -0.0785 | 0.299 | -1.32 (inactive) | -1.35 | -0.129 (inactive) | -0.636 (inactive) | 0.851 (inactive) | 0.89 (inactive) | 1.27 (inactive) | -0.171 (inactive) | -0.297 (inactive) | -0.0095 | 0.159 |
| COc1ccc(CCNC(=O)[C@@]2(Sc3ccc(C)cc3)CC(=O)N(C3Cc4ccccc4C3)[C@@H]2c2ccc(CO)cc2)cc1 | -0.342 | 0.67 | -1.16 | -0.729 | -1.35 | -0.114 | -0.775 (inactive) | -0.608 | -0.885 | 0.358 (inactive) | 0.115 | 0.293 (inactive) | -1.13 (inactive) | -0.396 (inactive) | 0.31 (inactive) | -0.255 (inactive) | 0.514 (inactive) | 0.005 (inactive) | 0.136 | 2.04 |
| C[C@H]1NC(=O)[C@@]23C(=O)N[C@@H](Cc4ccccc4)C2[C@H](C)[C@@]2(C)O[C@H]2C3/C=C/C/C=C\CNC(=O)[C@H](Cc2ccccc2)NC1=O (stereo not given in full) | -0.518 | 0.76 | -0.607 | 0.401 | -0.45 | 0.88 | -0.588 (inactive) | 0.331 | 1.02 | 0.0548 (inactive) | -0.466 | 0.303 (inactive) | -0.0253 (inactive) | 0.226 (inactive) | 1.24 (inactive) | 1.31 (inactive) | 0.513 (inactive) | 0.32 (inactive) | 0.0583 | 0.104 |
| CC1CC/C=C\[C@H]2OC34C=CCN(C(C)C)C(=O)[C@H]3N(CCCCCCO)C(=O)[C@@H]4C2C(=O)O1 (stereo not given in full) | -0.868 | 1.53 | 0.25 | 1.2 | 0.626 | -0.0558 | -0.0814 (inactive) | -0.426 | -1.04 | 0.599 (inactive) | 0.609 | -0.815 (inactive) | 0.794 (inactive) | -0.36 (inactive) | 0.345 (inactive) | -0.908 (inactive) | 1.05 (inactive) | 0.864 (inactive) | 2.06 | 0.0914 |
| COCCOC(=O)N1C(=O)[C@@]2(c3cc(C#Cc4ccc(OC)cc4)ccc31)[C@H](C(=O)Nc1nc3ccccc3s1)[C@H]1C(=O)O[C@H](c3ccccc3)[C@H](c3ccccc3)N1[C@@H]2c1ccc(OCCO)cc1 | -0.205 | -0.106 | -1.07 | -1.59 | -0.482 | -3.17 | 2.92 (inactive) | -0.604 | -1.44 | -0.0799 (inactive) | -0.635 | 3.03 (inactive) | -0.63 (inactive) | -0.27 (inactive) | 2.32 (inactive) | 3.64 (inactive) | -0.358 (inactive) | -0.486 (inactive) | -0.56 | -0.075 |
| C=CCN1C(=O)[C@@]2(O[C@@H](CCn3cc([C@H](O)c4ccccc4)nn3)[C@H]([Si](C)(C)c3ccc(OC)cc3)[C@H]2C)c2cc(N3CCC3=O)ccc21 | 0.36 | 0.977 | 0.0404 | -1.12 | -2.81 | 2.18 | 0.385 (inactive) | -1.01 | 0.219 | -1.35 (inactive) | -0.721 | 0.869 (inactive) | -1.14 (inactive) | 0.936 (inactive) | 1.25 (inactive) | 2.39 (inactive) | 0.397 (inactive) | 0.477 (inactive) | -1.09 | -0.153 |
| [N-]=[N+]=NCc1ccccc1C[C@@]1(C(=O)N2CCOCC2)N=C(c2ccc(OCCCO)cc2)O[C@@H]1c1ccccc1 | -1.99 | 1.69 | -1.7 | -3.43 | -4.4 | -0.801 | 0.86 (inactive) | -1.25 | -1.12 | -1.32 (inactive) | -0.932 | -2.93 (inactive) | -4.83 (inactive) | 0.192 (inactive) | 0.593 (inactive) | -0.0165 (inactive) | 0.834 (inactive) | -0.274 (inactive) | -4.29 | 0.284 |
| CC(C)C[C@@H]1NC(=O)[C@@H]2C[C@H](C(=O)NCCCCCN)[C@H](c3ccc(O)cc3)N2C1=O | 0.0318 | 0.484 | -0.354 | -0.0387 | 0.286 | -0.502 | -0.259 (inactive) | 0.7 | 0.698 | -0.676 (inactive) | -1.3 | 0.732 (inactive) | -0.205 (inactive) | 0.582 (inactive) | -0.226 (inactive) | 1.04 (inactive) | -0.496 (inactive) | -0.728 (inactive) | -0.354 | 0.0015 |
| O=C1O[C@H](c2ccccc2)[C@H](c2ccccc2)N2[C@H]1[C@@H](C(=O)Nc1nc3ccccc3s1)[C@]1(C(=O)Nc3ccccc31)[C@H]2c1ccc(OCCO)cc1 | -0.52 | 0.0354 | 0.349 | -1.68 | -1.35 | -1.99 | 3.24 (inactive) | -1.07 | -1.83 | 0.0237 (inactive) | 0.0114 | 0.445 (inactive) | -1.08 (inactive) | -1.8 (inactive) | 3.02 (inactive) | 1.68 (inactive) | -0.476 (inactive) | 0.282 (inactive) | -2.02 | -0.356 |
